Values without a mark were called inactive.

The test system of this experiment is Caenorhabditis elegans L1 (N2). The experiment in a line: survival and reproduction score of C. elegans L1 (0: 0-10 living worms, 1: 11-20, 2: 21-50, 3: >50, 4: overgrown) (score 0-4); higher = more worms, less nematicidal, active = 1 or less; extreme values may be limits of the assay. The conditions noted are these: 60 µM; 6 days; temperature: 20 °C. A digest of the protocol: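 After compound was pinned to 60 µM final (0.6% v/v DMSO) into wells with roughly 20 synchronized C. elegans N2 L1s and E. coli HB101 in liquid NGM, the sealed 96-well plates were shaken at 200 rpm for 6 days at 20 °C. Under a dissection microscope, survival and reproduction were graded ordinally by living worms per well. A grade of 0 stood for 0–10 worms and 4 for overgrown, starved wells; two biological replicates were averaged.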
Regarding `COc1ccc(Cl)cc1-c1nc(-c2ccc3c(c2)OCO3)no1`, the “survival and reproduction score” value was 4.
`CC(=O)c1c(C)cc(C)c(CSc2nnc(-c3ccco3)o2)c1C`: the “survival and reproduction score” value is 4.
`O=C(Nc1ccc(-c2noc(COc3ccccc3Cl)n2)cc1)c1ccccn1`: the “survival and reproduction score” value is 4.
With `COc1cccc(-c2nc(-c3ccc(Br)cc3)no2)c1`, the “survival and reproduction score” value was 0 (active).
With `Cc1ccc(-c2nnc(SCC(=O)Nc3nccs3)o2)cc1`, the “survival and reproduction score” value is 4.
Under `CC(C)Oc1ccc(-c2nc(-c3ccncc3)no2)cc1` stands 0 (active); under `c1ccc(CSc2nnc(-c3ccccc3)o2)cc1`, 0 (active).
Then `COc1ccc(-c2noc(COc3ccc(Br)cc3)n2)cc1`, with 2; and `O=C(CSc1nnc(-c2ccccc2)o1)Nc1cccc(Br)c1`, with 4.
As to `Cc1cnnn1-c1ccc(-c2nc(-c3ccc(Cl)cc3)no2)cc1`, the “survival and reproduction score” value is 4.
As to `Clc1ccc(-c2nc(-c3ccccc3Br)no2)cc1`, the “survival and reproduction score” value was 3.5.
Under `O=C(CSc1nnc(-c2ccccc2)o1)Nc1cccc(F)c1` stands 4; under `Cc1ccccc1CSc1nnc(-c2ccncc2)o1`, 4; under `CCCSc1nnc(-c2ccc(Cl)cc2Cl)o1`, 0 (active).
For `CCOc1nc(-c2ccc(C)cc2)ccc1-c1noc(CC)n1`, the “survival and reproduction score” value was 4.
Regarding `Cc1ccccc1-c1nnc(SCc2ccccc2)o1`, the “survival and reproduction score” value was 3.
For the compound `CCCCC(=O)Nc1ccccc1-c1nc(-c2cccnc2)no1`, the “survival and reproduction score” value was 4.
Under `c1ccc(-c2noc(CSc3nc4ccccc4[nH]3)n2)cc1` stands 4; under `COc1ccccc1-c1nc(-c2ccc(C)cc2)no1`, 4; under `CCc1ccc(C(=O)Nc2ccccc2-c2nc(-c3ccncc3)no2)cc1`, 4.
Regarding `COc1ccccc1-c1nnc(SCC(=O)Nc2ccc(Br)cn2)o1`, the “survival and reproduction score” value was 4.
For the compound `CC(C)Oc1ccc(-c2nc(-c3cccnc3)no2)cc1`, the “survival and reproduction score” value is 0 (active).
With `Cc1ccc(-c2noc(C3CCCCC3)n2)cc1`, the “survival and reproduction score” value was 0 (active).
Then `Cc1ccc(-c2noc(COc3ccc(C)cc3C)n2)cc1`, with 4; and `CC(=O)Nc1ccc(-c2nc(-c3ccccc3)no2)cc1`, with 4.
As for `Clc1ccc(OCc2nc(-c3ccccc3)no2)c(Cl)c1`, the “survival and reproduction score” value was 0 (active).
`COc1ccc(CC(=O)Nc2ccc(-c3noc(-c4ccc(F)cc4)n3)cc2)cc1`: the “survival and reproduction score” value was 4.
Regarding `Cc1ccc(-c2noc(-c3ccc4c(c3)OCCO4)n2)cc1`, the “survival and reproduction score” value was 4.
Under `COc1ccc(-c2noc(-c3ccccc3Cl)n2)cc1` stands 4; under `O=C(CSc1nnc(-c2ccco2)o1)c1ccccc1`, 4.
As to `c1ccc(-c2nnc(SCc3cccnc3)o2)cc1`, the “survival and reproduction score” value is 4.
Then `CCOc1nc(-c2ccccc2)ccc1-c1noc(-c2cccc(OC)c2)n1`, with 4; and `Cc1cccc(-c2nc(-c3ccc(Br)cc3)no2)c1`, with 0 (active).
`O=C(CSc1nnc(-c2ccccc2)o1)Nc1cc(C(F)(F)F)ccc1Cl`: the “survival and reproduction score” value was 4.
Then `CCCC(=O)Nc1ccccc1-c1nc(-c2ccccn2)no1`, with 4; and `CCOc1ccc(-c2noc(-c3ccncc3)n2)cc1OC`, with 4; and `Cc1ccc(-c2nc(-c3ccccc3Cl)no2)cc1`, with 4.
In the case of `CCOc1cc(-c2noc(-c3ccncc3)n2)ccc1OC`, the “survival and reproduction score” value was 4.
On to `COc1ccc(-c2noc(-c3ccc(C)cc3)n2)cc1`, for which the “survival and reproduction score” value was 3.

(Values after the supplement of paper PMC11219838.)
